# Experimental data published in PubChem BioAssay AID1159580 (chemical genetic matrix, 2015).
# Several values for one entry are separate records, joined by “and”; a condition that tells them apart may be missing. Identical values can stand only once. Hit rate of the full screen: of about 5,500 compounds, about 2,000 (36%) were called active. Inconclusive results (about 18%) are left out. The list shows a part of the results. Unmarked numbers belong to inactive results. Rule as the data show it: active = normalized growth mostly below about 0.91 (no sharp cut-off); inconclusive = no clear call, values can overlap the other calls; inactive = mostly above about 0.92.
# Assay: chemical genetic growth profiling, strain panel (AID 1159580);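 also: tested at 20 µM; growth read once vehicle control cultures reached saturation at 30 °C; 1 = growth at the plate median or of vehicle wells; lower values mean less growth of the strain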
# Settings: S. cerevisiae deletion strains, growth OD
smiles,measurement,setting,value
O=[N+]([O-])O[C@H]1CO[C@H]2[C@@H]1OC[C@H]2O[N+](=O)[O-],normalized growth,"locus YAL013W, strain DEP1, hits give low values",1.01
same,normalized growth,"locus YAL021C, strain ccr4, hits give low values",0.993
same,normalized growth,"locus YAL026C, strain drs2, hits give low values",1.01
same,normalized growth,"locus YAL030W, strain snc1, hits give low values",1
same,normalized growth,"locus YBL061C, strain skt5, hits give low values",1
same,normalized growth,"locus YBR009C, strain hhf1, hits give low values",1
same,normalized growth,"locus YBR021W, strain FUR4, hits give low values",1.01
same,normalized growth,"locus YBR023C, strain chs3, hits give low values",0.984
same,normalized growth,"locus YBR171W, strain sec66, hits give low values",0.993
same,normalized growth,"locus YBR229C, strain ROT2, hits give low values",1.01
same,normalized growth,"locus YBR231C, strain swc5, hits give low values",0.981
same,normalized growth,"locus YBR279W, strain paf1, hits give low values",0.978
same,normalized growth,"locus YCL011C, strain gbp2, hits give low values",0.99
same,normalized growth,"locus YCL016C, strain dcc1, hits give low values",0.97
same,normalized growth,"locus YCL029C, strain bik1, hits give low values",1.03
same,normalized growth,"locus YCL061C, strain MRC1, hits give low values",0.985
same,normalized growth,"locus YCL069W, strain vba3, hits give low values",0.999
same,normalized growth,"locus YCR088W, strain abp1, hits give low values",0.985
same,normalized growth,"locus YDL005C, strain med2, hits give low values",0.991
same,normalized growth,"locus YDL035C, strain GPR1, hits give low values",1.03
same,normalized growth,"locus YDL040C, strain nat1, hits give low values",0.999
same,normalized growth,"locus YDL074C, strain BRE1, hits give low values",1.01
same,normalized growth,"locus YDL101C, strain DUN1, hits give low values",1
same,normalized growth,"locus YDL134C, strain PPH21, hits give low values",1.01
same,normalized growth,"locus YDL185W, strain tfp1, hits give low values",1.01
same,normalized growth,"locus YDL192W, strain arf1, hits give low values",1.02
same,normalized growth,"locus YDR001C, strain nth1, hits give low values",0.991
same,normalized growth,"locus YDR069C, strain doa4, hits give low values",1
same,normalized growth,"locus YDR101C, strain arx1, hits give low values",0.989
same,normalized growth,"locus YDR137W, strain rgp1, hits give low values",0.971
same,normalized growth,"locus YDR159W, strain sac3, hits give low values",1.01
same,normalized growth,"locus YDR162C, strain NBP2, hits give low values",1.02
same,normalized growth,"locus YDR195W, strain ref2",0.977
same,normalized growth,"locus YDR297W, strain sur2, hits give low values",0.99
same,normalized growth,"locus YDR318W, strain mcm21, hits give low values",1.05
same,normalized growth,"locus YDR334W, strain swr1, hits give low values",0.991
same,normalized growth,"locus YDR335W, strain msn5, hits give low values",0.995
same,normalized growth,"locus YDR388W, hits give low values",1.02
same,normalized growth,"locus YDR392W, strain spt3, hits give low values",0.91
same,normalized growth,"locus YDR502C, strain sam2, hits give low values",1.03
same,normalized growth,"locus YEL003W, strain gim4, hits give low values",1
same,normalized growth,"locus YEL037C, strain rad23, hits give low values",0.995
same,normalized growth,"locus YEL061C, strain CIN8 (second series), hits give low values",0.99
same,normalized growth,"locus YEL061C, strain CIN8, hits give low values",1.01
same,normalized growth,"locus YER015W, strain faa2, hits give low values",1.01
same,normalized growth,"locus YER016W, strain bim1, hits give low values",1
same,normalized growth,"locus YER110C, hits give low values",1.02
same,normalized growth,"locus YER111C, strain swi4, hits give low values",0.979
same,normalized growth,"locus YER155C, strain BEM2 (second series), hits give low values",0.998
same,normalized growth,"locus YER155C, strain BEM2, hits give low values",1.01
same,normalized growth,"locus YER167W, strain BCK2, hits give low values",1.02
same,normalized growth,"locus YFR010W, strain ubp6, hits give low values",1
same,normalized growth,"locus YGL078C, strain dbp3, hits give low values",1.02
same,normalized growth,"locus YGL086W, strain mad1, hits give low values",1.01
same,normalized growth,"locus YGL167C, strain pmr1, hits give low values",1
same,normalized growth,"locus YGL173C, strain kem1, hits give low values",1
same,normalized growth,"locus YGL227W, strain vid30, hits give low values",0.986
same,normalized growth,"locus YGL240W, strain doc1, hits give low values",0.988
same,normalized growth,"locus YGL248W, strain PDE1, hits give low values",0.999
same,normalized growth,"locus YGL253W, strain hxk2, hits give low values",1.01
same,normalized growth,"locus YGR078C, strain PAC10, hits give low values",1.03
same,normalized growth,"locus YGR135W, strain pre9, hits give low values",1.04
same,normalized growth,"locus YGR252W, strain gcn5, hits give low values",1.3 [resistant] (active)
same,normalized growth,"locus YHR013C, strain ard1, hits give low values",0.971
same,normalized growth,"locus YHR027C, strain rpn1, hits give low values",0.998
same,normalized growth,"locus YHR030C, strain SLT2, hits give low values",1.01 and 0.95
same,normalized growth,"locus YHR079C, strain IRE1 (second series), hits give low values",1.02
same,normalized growth,"locus YHR079C, strain IRE1, hits give low values",0.956
same,normalized growth,"locus YHR094C, strain hxt1, hits give low values",1.02
same,normalized growth,"locus YHR129C, strain ARP1, hits give low values",1.01
same,normalized growth,"locus YHR142W, strain chs7, hits give low values",0.991
same,normalized growth,"locus YHR200W, strain rpn10, hits give low values",1.02
same,normalized growth,"locus YIL066C, strain RNR3, hits give low values",1.02
same,normalized growth,"locus YIL073C, strain SPO22, hits give low values",1.06
same,normalized growth,"locus YIL125W, strain kgd1, hits give low values",1.01
same,normalized growth,"locus YIR030C, strain dcg1, hits give low values",1.01
same,normalized growth,"locus YJL092W, strain hpr5, hits give low values",0.999
same,normalized growth,"locus YJL095W, strain BCK1 (second series), hits give low values",0.992
same,normalized growth,"locus YJL095W, strain BCK1, hits give low values",1.01 and 0.925
same,normalized growth,"locus YJL115W, strain asf1, hits give low values",0.991
same,normalized growth,"locus YJL129C, strain trk1, hits give low values",0.991
same,normalized growth,"locus YJL134W, strain LCB3, hits give low values",1.02
same,normalized growth,"locus YJL154C, strain vps35, hits give low values",0.998
same,normalized growth,"locus YJL164C, strain tpk1, hits give low values",0.988
same,normalized growth,"locus YJL166W, strain qcr8, hits give low values",0.984
same,normalized growth,"locus YJL168C, strain set2, hits give low values",1
same,normalized growth,"locus YJL187C, strain SWE1 (second series), hits give low values",1.01
same,normalized growth,"locus YJL187C, strain SWE1, hits give low values",1
